8 compounds from PubChem BioAssay (NCI) can be followed below.

Test systems include EKVX NSCLC; SN12C renal; UO-31 renal; ACHN renal; CAKI-1 renal; A498 renal; CCRF-CEM leukemia; MOLT-4 leukemia; SR leukemia; RPMI-8226 leukemia; OVCAR-8 ovarian; OVCAR-5 ovarian; OVCAR-4 ovarian; SK-OV-3 ovarian; IGROV1 ovarian; OVCAR-3 ovarian; HS 578T breast; NCI/ADR-RES ovarian; TK-10 renal.
Test in all cases: NCI-60 one-dose screen, 48 h (100 = growth as untreated, 0 = no growth, -100 = all killed)
What all share (conditions): 10 µM unless noted

Compounds without any hit were thinned out: in the full panel of roughly 83,000, 20% have a hit.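 The test compound was applied at a single concentration to cells in 96-well plates for 48 hours, and percent growth was recorded.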 Unmarked numbers belong to inactive results. Active and inactive are the calls of the source. The calls were made as follows: active = growth percent below 10; inactive = the rest.

For `CCCCCCCCCCNCCSS(=O)(=O)O`, the growth was 101% in the test with EKVX NSCLC; 31.5% in the test with SN12C renal; 70.6% with UO-31 renal; 92.6% with ACHN renal; 98.8% in the test on CAKI-1 renal; 101% in the test with A498 renal. Besides, the growth in the test on CCRF-CEM leukemia was 50.3%; in the test with MOLT-4 leukemia, 9.96% (active); in the test on SR leukemia, 52.1%; in the test with RPMI-8226 leukemia, 98.2%; in the test on OVCAR-8 ovarian it was 65.9%; in the test on OVCAR-5 ovarian it was 103%. Moreover, the growth is 102% in the test on OVCAR-4 ovarian; 84.8% in the test on SK-OV-3 ovarian; 91.2% with IGROV1 ovarian; 72.3% in the test on OVCAR-3 ovarian; 52.1% in the test with HS 578T breast; 83.7% in the test with NCI/ADR-RES ovarian.

Regarding `CC(=O)N1N=C(c2ccc(Nc3nc(NCCO)nc(NCCO)n3)cc2)CC1c1ccc(Cl)cc1` (configuration not stated), the growth in the test with EKVX NSCLC was 91.9%; with SN12C renal, 98.8%; with UO-31 renal, 96.9%; in the test with TK-10 renal, 83.3%; with A498 renal it was 102%; with CCRF-CEM leukemia, 114%. Besides, the growth was 116% in the test on MOLT-4 leukemia; 142% with SR leukemia; 112% in the test on RPMI-8226 leukemia; 104% in the test on OVCAR-8 ovarian; 103% in the test on OVCAR-5 ovarian; 104% with OVCAR-4 ovarian. Besides, the growth in the test with SK-OV-3 ovarian was 101%; in the test with NCI/ADR-RES ovarian, 99.8%.

As to `COc1ccc(Oc2ccccc2NC(=O)CNC(=O)c2cccc3ccccc23)cc1`, the growth is 46.3% [5 µM] with EKVX NSCLC; 46.7% [5 µM] in the test with SN12C renal; 42.4% [5 µM] in the test with UO-31 renal; 47.6% [5 µM] in the test on TK-10 renal; 40.3% [5 µM] with ACHN renal; 7% [5 µM] (active) in the test on A498 renal. Moreover, the growth is 15.5% [5 µM] with CCRF-CEM leukemia; 17.1% [5 µM] with MOLT-4 leukemia; 23.7% [5 µM] in the test with SR leukemia; 27.4% [5 µM] in the test with RPMI-8226 leukemia; 17% [5 µM] in the test with OVCAR-8 ovarian; 40.9% [5 µM] with OVCAR-5 ovarian. Further, the growth was 67.2% [5 µM] in the test on OVCAR-4 ovarian; 20.4% [5 µM] with SK-OV-3 ovarian; 33% [5 µM] with IGROV1 ovarian; -16.6% [5 µM] (active) with OVCAR-3 ovarian; 15.3% [5 µM] in the test on NCI/ADR-RES ovarian.

As to `CCN(CC)c1ccc(C(=C2C=CC(=[N+](CC)Cc3cccc(S(=O)(=O)O)c3)C=C2)c2ccc(N(CC)Cc3cccc(S(=O)(=O)O)c3)cc2)cc1`, the growth is 33.2% with EKVX NSCLC; 22.8% in the test with SN12C renal; 45.4% with UO-31 renal; 69.5% in the test on TK-10 renal; 77.3% with ACHN renal; 36% with A498 renal. The growth was 12.4% with CCRF-CEM leukemia; 48% in the test with MOLT-4 leukemia; -43.1% (active) in the test with RPMI-8226 leukemia; 68.2% in the test on OVCAR-5 ovarian; 67.1% in the test on OVCAR-4 ovarian; 85.3% in the test with SK-OV-3 ovarian. Further, the growth is 16.1% in the test with IGROV1 ovarian, 14.2% in the test on OVCAR-3 ovarian, 71.9% with HS 578T breast and 92.6% in the test with NCI/ADR-RES ovarian.

On to `O=C(CNC(=O)c1cccc2ccccc12)Nc1ccccc1Cc1ccccc1`, for which the growth in the test with EKVX NSCLC was 54.9% [5 µM]; in the test with SN12C renal it was 56.3% [5 µM]; in the test on UO-31 renal it was 60.7% [5 µM]; in the test on TK-10 renal, 49.6% [5 µM]; in the test with ACHN renal, 56.9% [5 µM]; in the test with A498 renal, 38.2% [5 µM]. Further, the growth in the test with CCRF-CEM leukemia was 20.4% [5 µM]; with MOLT-4 leukemia, 19.2% [5 µM]; in the test on SR leukemia, 18.8% [5 µM]; with RPMI-8226 leukemia, 39.1% [5 µM]; with OVCAR-8 ovarian, 37.6% [5 µM]; in the test on OVCAR-5 ovarian, 66.4% [5 µM]. The growth in the test on OVCAR-4 ovarian is 81.2% [5 µM]; with SK-OV-3 ovarian it was 45% [5 µM]; in the test with IGROV1 ovarian, 53% [5 µM]; with OVCAR-3 ovarian it was 15.5% [5 µM]; with NCI/ADR-RES ovarian, 17% [5 µM].

`Clc1ccc(C2=NN(c3ccc(Cl)cc3)C(c3cccc(Nc4ccnc5cc(Cl)ccc45)c3)C2)cc1` (configuration not stated): the growth in the test with EKVX NSCLC was 74.3%; in the test on SN12C renal, 77.7%; in the test with UO-31 renal, 50.7%; in the test with TK-10 renal, 95.2%; in the test on ACHN renal, 88.7%; with A498 renal it was 89.3%. Also, the growth was 88.5% with CCRF-CEM leukemia; 56.7% in the test on MOLT-4 leukemia; 77% with SR leukemia; 71.7% in the test on RPMI-8226 leukemia; 80.4% in the test on OVCAR-8 ovarian; 93.5% in the test with OVCAR-5 ovarian. For the same compound, the growth with OVCAR-4 ovarian was 73%; with SK-OV-3 ovarian it was 60.7%; in the test with IGROV1 ovarian, 75.4%; in the test with NCI/ADR-RES ovarian it was 74.1%.

Regarding `O=C1/C=C/[C@@H](O)[C@@H]2C[C@@H](O)C[C@H]2/C=C/CCC[C@H](CO)O1`, the growth is 36.4% in the test with EKVX NSCLC; 43.9% in the test with SN12C renal; 11.2% in the test with UO-31 renal; 19.8% in the test on ACHN renal; 17.9% in the test on CAKI-1 renal; -30.3% (active) with A498 renal. For the same compound, the growth in the test on CCRF-CEM leukemia was 22.3%; with MOLT-4 leukemia, -16.9% (active); with RPMI-8226 leukemia it was 37.4%; in the test on OVCAR-8 ovarian it was 35.4%; in the test with OVCAR-5 ovarian it was 52.8%; in the test on OVCAR-4 ovarian, 26.2%. Moreover, the growth is 50.7% in the test with SK-OV-3 ovarian; 49.9% in the test with IGROV1 ovarian; -2.9% (active) with OVCAR-3 ovarian; 35.5% in the test on HS 578T breast; 15.9% in the test with NCI/ADR-RES ovarian.

For `O=C(CNC(=O)c1cccc2ccccc12)Nc1ccccc1Oc1cccc(O)c1`, the growth is 47.2% [5 µM] in the test with EKVX NSCLC; 49% [5 µM] in the test with SN12C renal; 44.5% [5 µM] with UO-31 renal; 42% [5 µM] in the test on TK-10 renal; 51% [5 µM] in the test with ACHN renal; 11.5% [5 µM] with A498 renal. Further, the growth is 15.1% [5 µM] in the test on CCRF-CEM leukemia; 11.9% [5 µM] in the test on MOLT-4 leukemia; 18.7% [5 µM] in the test with SR leukemia; 25.9% [5 µM] in the test on RPMI-8226 leukemia; 15.3% [5 µM] in the test on OVCAR-8 ovarian; 39.9% [5 µM] with OVCAR-5 ovarian. In addition, the growth with OVCAR-4 ovarian was 59.1% [5 µM]; with SK-OV-3 ovarian it was 7.7% [5 µM] (active); in the test on IGROV1 ovarian, 42.9% [5 µM]; in the test on OVCAR-3 ovarian, -10.8% [5 µM] (active); in the test on NCI/ADR-RES ovarian, 13% [5 µM].
